# For some assays here: Entries with a potency or affinity are not part of this list. Active and inactive are the calls of the source.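 Rule for the calls, unless noted: active = compound raising the membrane signal above positive-control mean plus 3 SD in both repeats, and a primary screen hit; inactive = the rest.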
# Experiments:
# [1] = system: TRPC4 beta (transient receptor potential cation channel C4), mouse; test: TRPC4 cation channel opening, retest – cell-based, Fluo4 calcium, HEK293 TRPC4beta/mu-opioid, duplicates, 10 µM, confirmation (AID 2426;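 active = fluorescence ratio normalized to control raised more than 50% in primary screen plus both repeat runs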;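 for activation: percent rise of integrated ratio over buffer wells lacking compound which define 0%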); conditions: Fluo4 calcium fluorescence, at 10 µM; active compounds read high
# [2] = system: transient receptor potential cation channel C4 beta (TRPC4), mouse; test: TRPC4 cation channel opening, second retest – cell-based, second round, Fluo4, HEK293 TRPC4beta/mu-opioid, 1 µM, confirmation (AID 2461;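 active = primary screen active and over 50% activation in each of two duplicate runs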); conditions: Fluo4 calcium fluorescence, at 1 µM; active compounds read high
# [3] = system: TRPC4 (transient receptor potential cation channel C4 beta), mouse; test: potentiation of DAMGO EC20 TRPC4 response – cell-based, second round, Fluo-4, HEK293 TRPC4beta/mu-opioid, 1 µM, confirmation (AID 2554;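 active = primary screen hit whose fluorescence ratio, in both repeats, exceeds the weak agonist control mean by 3 SD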); conditions: DAMGO EC20, Fluo-4 calcium flux, at 1 µM; active compounds read high
# [4] = system: TRPC4 beta (transient receptor potential cation channel C4), mouse; test: potentiation of DAMGO EC20 TRPC4 response – cell-based, Fluo-4, HEK293 TRPC4beta/mu-opioid, confirmation (AID 2555;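 active = primary screen hit whose calcium fluorescence ratio, in both repeats, exceeds the weak agonist control mean by 3 SD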); conditions: DAMGO EC20, Fluo-4 calcium flux, at 10 µM; active compounds read high
# [5] = target: Short transient receptor potential channel 4 (Mus musculus) (UniProt Q9QUQ5); test: blockers of DAMGO-evoked TRPC4 calcium flux – cell-based, Fluo4, HEK293 TRPC4beta/mu-opioid, confirmation (AID 2636;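 active = calcium signal cut by more than 3 SD below the full-agonist control yet still positive, in both repeats and the earlier primary screen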); conditions: at 10 µM; active compounds read high
# [6] = target: Short transient receptor potential channel 4 (Mus musculus) (UniProt Q9QUQ5); test: blockers of DAMGO-evoked TRPC4 calcium flux – cell-based, second round, Fluo4, HEK293 TRPC4beta/mu-opioid, 1 µM, confirmation (AID 2637;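 active = calcium signal ratio cut to more than 3 SD under the fully stimulated control mean yet still positive, in both repeats and the primary screen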;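 for inhibition: percent of integrated ratio relative to wells lacking test compound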); conditions: at 1 µM; active compounds read high
# [7] = target: Short transient receptor potential channel 4 (Mus musculus) (UniProt Q9QUQ5); test: calcium entry via TRPC4 opening agents – cell-based, HEK293 TRPC4/mu-opioid, Fluo-4 calcium, dose response (AID 434937;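 active = primary screen activator hit with a dose response curve and TRPC4 channel activation at any tested dose; inactive = no activation, no dose response, or not a primary hit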)
# [8] = target: Short transient receptor potential channel 4 (Mus musculus) (UniProt Q9QUQ5); test: potentiation of DAMGO-evoked TRPC4 calcium signal – cell-based, HEK293 TRPC4/mu-opioid, Fluo-4 calcium, EC20 DAMGO, dose response (AID 434941;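 active = earlier screen potentiator hit that boosts the TRPC4 ion channel at some dose, with a dose response; inactive = no potentiation, no dose response, or not a prior hit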;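 note: calcium entry triggered by an EC20 dose of DAMGO at the co-expressed mu-opioid receptor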)
# [9] = target: Short transient receptor potential channel 6 (Mus musculus) (UniProt Q61143); test: TRPC6 blockade by TRPC4 inhibitor hits – cell-based, HEK293, membrane potential dye, duplicate, selectivity assay for TRPC4 inhibitor project, confirmation (AID 434948;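 active = active in primary screen and both duplicates, each dropping signal beyond three positive-control SD with fluorescence still positive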); conditions: HEK293 TRPC6, membrane potential dye fluorescence, at 10 µM, stimulated with maximal-effect acetylcholine; active compounds read high
# [10] = target: Short transient receptor potential channel 6 (Mus musculus) (UniProt Q61143); test: TRPC6 opening by TRPC4 activator hits – cell-based, HEK293, membrane potential dye, duplicate, selectivity assay for TRPC4 activator project, confirmation (AID 434950;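 active = membrane potential signal rise above negative control mean plus 3 SD in both duplicates, also active in the earlier TRPC4 screen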); conditions: HEK293 TRPC6, membrane potential fluorescence, at 10 µM; activation: active compounds read high; outcome: activation
# [11] = target: Short transient receptor potential channel 6 (Mus musculus) (UniProt Q61143); test: positive modulators of mouse TRPC6 channel – HEK293 cells, membrane potential dye, duplicate, selectivity assay for TRPC4 potentiator project, confirmation (AID 434952); conditions: HEK293 TRPC6, membrane potential dye fluorescence, at 10 µM, maximal acetylcholine added after compound; active compounds read high
# [12] = target: Short transient receptor potential channel 4 (Mus musculus) (UniProt Q9QUQ5); test: calcium flux activators in TRPC4/5HT1a cells, counter-screen for TRPC4 activator project, cell-based, second counter screen, HEK293 TRPC4/5HT1a, Fluo-4 (AID 434977;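 active = calcium signal rise above buffer-control mean plus 5 SD in both duplicates, and also a hit in the primary screen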); conditions: Fluo-4 calcium flux, at 10 µM; active compounds read high
# [13] = serotonin-gated TRPC4 signal block – cell-based, second counter screen, HEK293 TRPC4/5HT1a, Fluo-4, counter-screen for TRPC4 inhibitor project, confirmation (AID 434978;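 active = primary screen active whose calcium signal fell more than 3 SD beyond the full-serotonin control mean in both duplicate plates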;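 for outcome: serotonin given first at submaximal then at maximal dose after compound preincubation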); conditions: Fluo-4 calcium flux, at 10 µM, serotonin added to trigger calcium flux; active compounds read high
# [14] = system: TRPC4 (mouse), co-expressed with 5HT1a in HEK293; test: enhancement of serotonin-evoked TRPC4 response – cell-based, second counter screen, HEK293 TRPC4/5HT1a, Fluo-4, counter-screen for TRPC4 potentiator project, confirmation (AID 434979;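 active = signal rise over 3 SD above mean of control wells given weak agonist, in both repeats and first screen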); conditions: Fluo-4 calcium flux, at 10 µM, serotonin added at its EC20 dose; active compounds read high
# [15] = nonspecific calcium rise without TRPC4 – cell-based, HEK293 mu-opioid receptor line, counter-screen for TRPC4 activator project, confirmation (AID 449723;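 active = hit in primary screen, with calcium signal over 5 SD above buffer well mean in both duplicates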;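 note: counter screen cells carry the mu-opioid receptor alone and lack TRPC4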); conditions: HEK293 mu-opioid cells, Fluo-4 calcium fluorescence, at 10 µM; active compounds read high
# [16] = nonspecific potentiation of DAMGO calcium response – cell-based, HEK293 mu-opioid receptor line, counter-screen for TRPC4 allosteric potentiator project, confirmation (AID 449724;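 active = calcium signal rise more than 3 SD above the low-dose agonist control mean, in both duplicate plates and the primary screen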); conditions: HEK293 mu-opioid receptor cells, Fluo-4 calcium flux, at 10 µM, compound added before EC20 DAMGO stimulus; active compounds read high
# Chain of Short transient receptor potential channel 4 (Mus musculus) (Q9QUQ5 whole entry, looked up): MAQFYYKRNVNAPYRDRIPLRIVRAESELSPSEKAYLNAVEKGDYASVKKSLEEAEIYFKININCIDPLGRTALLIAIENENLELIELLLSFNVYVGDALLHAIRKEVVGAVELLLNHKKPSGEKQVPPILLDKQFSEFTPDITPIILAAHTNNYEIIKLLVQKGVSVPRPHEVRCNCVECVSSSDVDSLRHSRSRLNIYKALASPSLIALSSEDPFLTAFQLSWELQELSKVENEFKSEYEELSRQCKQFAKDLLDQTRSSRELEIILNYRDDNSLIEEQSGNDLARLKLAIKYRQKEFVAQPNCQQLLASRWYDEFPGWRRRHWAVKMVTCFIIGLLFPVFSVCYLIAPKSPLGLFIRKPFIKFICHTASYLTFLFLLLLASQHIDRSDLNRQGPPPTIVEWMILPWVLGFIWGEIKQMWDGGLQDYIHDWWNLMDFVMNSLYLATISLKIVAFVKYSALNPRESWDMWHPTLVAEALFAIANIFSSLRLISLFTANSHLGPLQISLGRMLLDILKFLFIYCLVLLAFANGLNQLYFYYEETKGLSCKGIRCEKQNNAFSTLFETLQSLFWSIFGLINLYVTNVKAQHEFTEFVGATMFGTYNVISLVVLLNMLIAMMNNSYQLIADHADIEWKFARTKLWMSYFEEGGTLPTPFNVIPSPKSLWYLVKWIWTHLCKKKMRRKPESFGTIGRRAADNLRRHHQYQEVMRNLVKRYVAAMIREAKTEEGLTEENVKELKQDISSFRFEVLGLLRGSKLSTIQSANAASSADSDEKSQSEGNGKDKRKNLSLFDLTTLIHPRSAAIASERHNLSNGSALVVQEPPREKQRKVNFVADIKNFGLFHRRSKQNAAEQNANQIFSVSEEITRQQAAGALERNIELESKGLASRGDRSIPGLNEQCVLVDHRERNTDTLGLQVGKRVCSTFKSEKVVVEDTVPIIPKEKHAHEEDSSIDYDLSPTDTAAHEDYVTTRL
# Chain of Short transient receptor potential channel 6 (Mus musculus) (Q61143 whole entry, looked up): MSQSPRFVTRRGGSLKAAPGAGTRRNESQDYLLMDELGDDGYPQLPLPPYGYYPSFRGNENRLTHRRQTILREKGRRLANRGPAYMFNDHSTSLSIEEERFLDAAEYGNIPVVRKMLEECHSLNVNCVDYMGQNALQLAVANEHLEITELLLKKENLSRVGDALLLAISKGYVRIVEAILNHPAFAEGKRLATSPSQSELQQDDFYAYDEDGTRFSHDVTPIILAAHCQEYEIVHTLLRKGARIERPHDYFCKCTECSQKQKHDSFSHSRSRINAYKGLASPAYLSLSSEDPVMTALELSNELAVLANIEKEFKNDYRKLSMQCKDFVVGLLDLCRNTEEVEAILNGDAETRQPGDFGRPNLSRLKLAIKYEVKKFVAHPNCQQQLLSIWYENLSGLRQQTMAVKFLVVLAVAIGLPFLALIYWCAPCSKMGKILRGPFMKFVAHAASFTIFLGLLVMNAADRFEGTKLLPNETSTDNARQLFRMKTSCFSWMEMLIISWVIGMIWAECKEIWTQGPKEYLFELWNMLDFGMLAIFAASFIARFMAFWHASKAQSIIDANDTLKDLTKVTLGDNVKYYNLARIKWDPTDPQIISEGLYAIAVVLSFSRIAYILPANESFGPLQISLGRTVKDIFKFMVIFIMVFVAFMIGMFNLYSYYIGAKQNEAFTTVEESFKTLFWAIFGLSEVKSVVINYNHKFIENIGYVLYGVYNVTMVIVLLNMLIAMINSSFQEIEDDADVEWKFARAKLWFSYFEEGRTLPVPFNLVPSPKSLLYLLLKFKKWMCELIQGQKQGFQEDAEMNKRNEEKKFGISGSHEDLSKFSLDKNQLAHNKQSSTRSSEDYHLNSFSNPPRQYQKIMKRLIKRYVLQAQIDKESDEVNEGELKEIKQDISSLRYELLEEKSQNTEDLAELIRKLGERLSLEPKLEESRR
smiles,measurement,setting,value
Cc1ccc(C)c2c(N)c3c(nc12)CCCCC3 (tested in a mixture with another compound),outcome,[1],inactive
same,outcome,[2],inactive
same,outcome,[3],inactive
same,outcome,[4],inactive
same,inhibition,[5],97% (active)
same,inhibition,[6],69% (active)
same,outcome,[7],inactive
same,outcome,[8],inactive
same,inhibition,[9],33.5% (active)
same,outcome,[10],inactive
same,outcome,[11],inactive
same,outcome,[12],inactive
same,inhibition,[13],8.52% (active)
same,outcome,[14],inactive
same,outcome,[15],inactive
same,outcome,[16],inactive
COc1ccc(NC(=O)c2cccc(N3C(=O)C4CC=C(C)CC4C3=O)c2)c(OC)c1 (stereo not drawn),outcome,[1],inactive
same,outcome,[2],inactive
same,outcome,[3],inactive
same,outcome,[4],inactive
same,inhibition,[5],75% (active)
same,outcome,[6],inactive
same,outcome,[7],inactive
same,outcome,[8],inactive
same,outcome,[9],inactive
same,outcome,[10],inactive
same,outcome,[11],inactive
same,outcome,[12],inactive
same,outcome,[13],inactive
same,outcome,[14],inactive
same,outcome,[15],inactive
same,outcome,[16],inactive
Cc1ccc(C[n+]2cc(-c3ccc(Cl)cc3)n3c2CCC3)cc1,outcome,[1],inactive
same,outcome,[2],inactive
same,outcome,[3],inactive
same,outcome,[4],inactive
same,inhibition,[5],73% (active)
same,inhibition,[6],64% (active)
same,outcome,[7],inactive
same,outcome,[8],inactive
same,outcome,[9],inactive
same,outcome,[10],inactive
same,outcome,[11],inactive
same,outcome,[12],inactive
same,inhibition,[13],41.9% (active)
same,outcome,[14],inactive
same,outcome,[15],inactive
same,outcome,[16],inactive
CC12CN3CC(C)(CN(C1)C3c1ccc(Cl)cc1Cl)C2O (stereo not drawn),activation,[1],66% (active)
same,outcome,[2],inactive
same,outcome,[3],inactive
same,outcome,[4],inactive
same,outcome,[5],inactive
same,inhibition,[6],64% (active)
same,outcome,[7],inactive
same,outcome,[8],inactive
same,outcome,[9],inactive
same,outcome,[10],inactive
same,outcome,[11],inactive
same,outcome,[12],inactive
same,outcome,[13],inactive
same,outcome,[14],inactive
same,outcome,[15],inactive
same,outcome,[16],inactive
CCCCN=C(Nc1ccc(Cl)cc1)c1cccnc1,outcome,[1],inactive
same,outcome,[2],inactive
same,outcome,[3],inactive
same,outcome,[4],inactive
same,inhibition,[5],82% (active)
same,inhibition,[6],54% (active)
same,outcome,[7],inactive
same,outcome,[8],inactive
same,outcome,[9],inactive
same,outcome,[10],inactive
same,outcome,[11],inactive
same,outcome,[12],inactive
same,outcome,[13],inactive
same,outcome,[14],inactive
same,outcome,[15],inactive
same,outcome,[16],inactive
COc1ccc2c(C)cc(N3CCCCCC3)nc2c1,outcome,[1],inactive
same,outcome,[2],inactive
same,outcome,[3],inactive
same,outcome,[4],inactive
same,inhibition,[5],96% (active)
same,inhibition,[6],63% (active)
same,outcome,[7],inactive
same,outcome,[8],inactive
same,inhibition,[9],33.5% (active)
same,outcome,[10],inactive
same,outcome,[11],inactive
same,outcome,[12],inactive
same,inhibition,[13],20.8% (active)
same,outcome,[14],inactive
same,outcome,[15],inactive
same,outcome,[16],inactive
OCC1(CCc2ccccc2)CCN(Cc2ccc3nsnc3c2)CC1,outcome,[1],inactive
same,outcome,[2],inactive
same,outcome,[3],inactive
same,outcome,[4],inactive
same,inhibition,[5],83% (active)
same,outcome,[6],inactive
same,outcome,[7],inactive
same,outcome,[8],inactive
same,outcome,[9],inactive
same,outcome,[10],inactive
same,outcome,[11],inactive
same,outcome,[12],inactive
same,outcome,[13],inactive
same,outcome,[14],inactive
same,outcome,[15],inactive
same,outcome,[16],inactive
CNC(=S)N1CCN(C(c2ccccc2)c2ccccc2)CC1,activation,[1],223% (active)
same,outcome,[2],inactive
same,outcome,[3],inactive
same,outcome,[4],inactive
same,inhibition,[5],93% (active)
same,outcome,[6],inactive
same,outcome,[7],inactive
same,outcome,[8],inactive
same,outcome,[9],inactive
same,outcome,[10],inactive
same,outcome,[11],inactive
same,outcome,[12],inactive
same,outcome,[13],inactive
same,outcome,[14],inactive
same,outcome,[15],inactive
same,outcome,[16],inactive

# From PubChem BioAssay
